CtBP-E1A blk – qHTS Assay for Inhibitors of the CtBP/E1A Interaction; CtBP / adenovirus E1A interaction (AlphaScreen); AlphaScreen GST-E1A/His-CtBP binding, 1536-well; hits give low values; activity change, % (concentration not given with the values); hit rate 0.49% among 340,000; AID 651724, 2012; in the data active = activity change below about -65%; inconclusive = mostly about -30% to -63%
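AlphaScreen with 125 nM GST-E1A and 125 nM His-CtBP (5X stocks) in Tris pH 8.0, 300 mM NaCl, BSA, Tween 20, TCEP. Compounds preincubated 2 h at 37 deg C, then glutathione donor/nickel acceptor beads added for 1 h at 37 deg C in dark.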
TDP1 cell noCPT – qHTS for Inhibitors of human tyrosyl-DNA phosphodiesterase 1 (TDP1): qHTS in cells in absence of CPT; DT40 Tdp1-/- hTDP1 cells, no CPT, ATP luminescence, 48 h; Potency, µM (series often up to 46.2 µM), without a hit: top-dose activity change, negative = growth inhibition, hits mostly inhibitors; hit rate 15% among 420,000; also: potency is read from the fitted curve at half-maximal effect; nearly all actives have a fitted effect of over 55% in size
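Luminescent ATP content (CellTiter-Glo) served as the growth readout. Knockout chicken DT40 cells expressing human TDP1 were exposed to compounds without camptothecin for a minimum 48 hr at 37 °C.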
DT40 TDP1 CPT – qHTS for Inhibitors of human tyrosyl-DNA phosphodiesterase 1 (TDP1): qHTS in cells in presence of CPT. Potency, µM (series often up to 46.2 µM), for inactives: at the highest dose activity change, negative = growth inhibition, actives largely listed as inhibitors. chicken DT40 Tdp1-/-;hTDP1 cells + 20 nM CPT, ATP luminescence, 48 h. hit rate 12% among 420,000. AID 686979, 2013; also: potency is read from the fitted curve at half-maximal effect; nearly all actives have a fitted effect of over 55% in size
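Chicken DT40 Tdp1-/- cells complemented with human TDP1, 400 cells/well, exposed to compounds plus 20 nM camptothecin for at least 48 h at 37 C; viability read as ATP content by CellTiter-Glo luminescence.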
IL1B secr inh – qHTS for Inhibitors of Inflammasome Signaling: IL-1-beta AlphaLISA Primary Screen; THP-1 LPS/ATP IL-1B secretion, AlphaLISA, 16 h; hits give low values; AID 743279, 2014; activity change, % at 57.5 µM; hit rate 4.7% among 360,000; in the data active = activity change below about -50%; inconclusive = mostly about -30% to -49%
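THP-1 cells pretreated 1 hr with compounds (up to 57.5 uM final), then stimulated with LPS (250 ng/mL final) plus ATP (1.25 mM final); secreted IL-1B measured by AlphaLISA after 16 hr, decreased signal indicating inhibition.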
Six1-Eya2 blk – qHTS Assay for Inhibitors of the Six1/Eya2 Interaction; hit rate 0.56% among 360,000; AlphaScreen GST-Six1/His-Eya2 binding, biochemical; hits give low values; AID 651725, 2012; Homeobox protein SIX1 (Homo sapiens) + Protein phosphatase EYA2 (Homo sapiens), …; activity change, % (concentration not given with the values); in the data active = activity change below about -65%; inconclusive = mostly about -30% to -63%
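AlphaScreen luminescence read after one hour at 37 °C in darkness. Pin-transferred compounds met GST-Six1 and His-Eya2 protein (5X stock 250 nM/500 nM) plus glutathione donor and Ni-chelate acceptor beads (5X, 50 ug/mL).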
TDP1 inh – qHTS Assay for Inhibitors of Tyrosyl-DNA Phosphodiesterase (TDP1). Tyrosyl-DNA phosphodiesterase 1 (Homo sapiens), Q9NUW8. recombinant TDP1, AlphaScreen DNA substrate cleavage. Potency, µM (series often up to 130 µM), for the others: at the top dose activity change, negative = inhibition, most hits filed as inhibitors. hit rate 0.28% among 350,000. AID 485290, 2010; also: potency is read from the fitted curve at half-maximal effect; nearly all actives have a fitted effect of over 40% in size
Target sequence (Q9NUW8 whole entry, looked up): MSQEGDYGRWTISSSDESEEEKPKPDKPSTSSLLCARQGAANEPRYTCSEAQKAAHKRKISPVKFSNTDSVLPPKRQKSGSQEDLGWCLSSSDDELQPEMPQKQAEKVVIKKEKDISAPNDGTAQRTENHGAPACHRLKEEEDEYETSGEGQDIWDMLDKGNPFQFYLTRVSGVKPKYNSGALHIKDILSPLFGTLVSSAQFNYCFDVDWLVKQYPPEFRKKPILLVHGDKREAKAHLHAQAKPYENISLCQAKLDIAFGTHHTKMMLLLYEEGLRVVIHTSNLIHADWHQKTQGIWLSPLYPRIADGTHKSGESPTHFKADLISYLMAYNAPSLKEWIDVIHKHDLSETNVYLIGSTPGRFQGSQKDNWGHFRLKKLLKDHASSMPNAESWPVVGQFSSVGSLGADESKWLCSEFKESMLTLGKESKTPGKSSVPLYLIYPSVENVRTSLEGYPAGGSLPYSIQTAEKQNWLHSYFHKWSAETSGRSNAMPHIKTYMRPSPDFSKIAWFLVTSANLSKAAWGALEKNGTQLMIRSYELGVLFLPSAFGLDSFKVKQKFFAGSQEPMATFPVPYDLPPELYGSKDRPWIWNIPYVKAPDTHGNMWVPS
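Recombinant E. coli-expressed Tdp1 (1 nM) preincubated with compound 15 min at RT, then 5'-biotin/3'-phosphotyrosine-FITC DNA substrate (15 nM) added for 5 min. AlphaScreen beads (10 ug/ml) added, 10 min RT; tyrosine-FITC cleavage read as signal loss.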
Starred values were filed as active, the others as inactive; i = inactive; ? = inconclusive; . = not tested or not shown; [ ] = dose if it differs, or a comment. In the library only some 18% were active in any assay of this set; here they are far more common. Unless noted, calls follow the shape of the dose curve; as a rule, active = well fitted curve in the direction sought with a large enough effect; inconclusive = small, poorly fitted or top-dose-only effect, or another doubt; inactive = no such curve, though single readings can be large; an effect the other way counts as inactive or inconclusive. % is scaled to controls: 0 for no effect and ±100 for the full control effect.

SMILES | CtBP-E1A blk | TDP1 cell noCPT | DT40 TDP1 CPT | IL1B secr inh | Six1-Eya2 blk | TDP1 inh
COc1ccc(C(O)c2nc(-c3cccs3)cs2)cc1 (stereo not given) | 2 | ? | ? | 20 | 0 | .
CC(=O)c1cccc(Nc2nc(-c3sc(C)nc3C)cs2)c1 | ? | ? | ? | -57* | ? | 2%
O=C(CC1C(=O)N(c2ccccc2)C(=O)N1Cc1ccc(F)cc1)Nc1cccc(F)c1 (stereo not given) | . | 23µM* | ? | . | . | 8%
COc1ccc(-c2nnc(SCC(=O)N3CCCC3)o2)cc1 | 4 | -3% | -2% | 34 | 1 | 11%[0.0935 µM]
Cc1c(C)c(C)c(/C=C/c2ccnc3ccccc23)c(C)c1C | . | 11µM* | 11µM* | . | . | .
CC(=O)N1c2ccccc2Sc2ccc3ccccc3c21 | 5 | ? | ? | -19 | -6 | .
Cc1cc(C)c2sc(N(CCCN(C)C)C(=O)c3ccc(Br)s3)nc2c1 | 0 | 15µM* | ? | . | -4 | 6%
COc1cc2[nH]c(C(=O)NCc3ccccc3)cc2c(OC)c1OC | -11 | ? | -3% | -65* | -10 | .
Nc1ncnc(Nc2cccc(C(F)(F)F)c2)n1 | -3 | -14% | -29% | -28 | 3 | 5%
N#CCCn1cc(/C=N/NC(=O)c2ccncc2)c(-c2ccccc2)n1 | 1 | -3% | -1% | 12 | -2 | 3%
Cc1ccnc(NS(=O)(=O)c2ccc(CC(C)C)cc2)c1 | -10 | -28% | -16% | 4 | 4 | 0%
O=c1c2[nH]c3ccccc3c2nc(SCc2cccc(F)c2)n1-c1ccccc1 | . | 23µM* | ? | . | . | 5%
CN(CC(=O)Nc1cccc(F)c1)C(=O)c1cccc(S(=O)(=O)N2CCN(c3ccc(F)cc3)CC2)c1 | -20 | 21µM* | 21µM* | -1 | -4 | .
COc1ccc(OCC(=O)NCC(c2ccc(Cl)cc2)N2CCCCC2)cc1 (stereo not given) | . | ? | 21µM* | . | . | 1%
CCc1nc2ccc(C(=O)Nc3ccc(Cl)c(Cl)c3)cn2c1N(C)Cc1ccc(OC)cc1 | -3 | ? | 16µM* | -61* | -9 | .
C=CCn1c(C)nnc1SCC(=O)N1c2ccccc2NC(=O)C1(C)C | 5 | ? | 9% | -2 | 5 | .
COc1cc(CNc2nc3ccccc3n2C)cc(OC)c1OC | -2 | -1% | -10% | -5 | 5 | -5%
CCCNc1ccc(S(=O)(=O)N(CC)CC)cn1 | -25 | -90% | 16µM* | 3 | 8 | 3%
COC(=O)[C@@]1(Cc2ccc(F)cc2)[C@H]2c3cc(C(=O)N(C)C)n(CCc4ccccn4)c3C[C@H]2CN1C(=O)c1ccccc1 | 2 | ? | ? | 12 | -5 | 8%
CC(C)N1CCN(c2ccc(OCC3COC(Cn4cncn4)(c4ccc(Cl)cc4Cl)O3)cc2)CC1 (stereo not given) | -9 | ? | ? | -53* | -20 | .
COc1ccc(/C=N/Nc2nc(Nc3ccccc3)nc(N3CCCCC3)n2)c(OC)c1 | -13 | 21µM* | ? | -14 | -14 | 4%
CC(C)Oc1ccc(CNCCC2(C(C)C)CCOC(C)(C)C2)cc1 (stereo not given) | 5 | ? | ? | -13 | 0 | -2%
CCCCN1CCCc2cc(CN(CCCN3CCOCC3)C(=O)Nc3ccc(CC)cc3)ccc21 | . | 21µM* | ? | . | . | 2%
